Source: PubChem (several laboratories)
This is a sample that favours compounds with a hit; in the whole collection about 1.5% have one here.
TLR4-MyD88 BLA: inhibitors of TLR4-MyD88 association in cells, primary screen, cell-based, HeLa CL3-4, BLA complementation, FRET ratio. 200,000 tested, 0.18% active. AID 861, 2007. HeLa CL3-4 TLR4/MyD88 BLA complementation. inhibition, % at 8.4 µM; in the data active means inhibition above about 25%;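 further: 0% = vehicle and 100% = reference inhibitor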
TLR9-MyD88 inh: inhibitors of TLR9-MyD88 association in cells, primary screen, cell-based, CHO, BLA complementation, fluorescence | CCF4 FRET ratio | inhibition, % at 4.98 µM | 340,000 tested, 0.21% active | AID 504734, 2011;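 active means inhibition above the mean over all tested compounds plus 3 SD, cut at about 21% in these data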;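 further: 0% = DMSO only wells and 100% = clavulanate BLA inhibitor control wells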
Myeloid diff 2: induction of myeloid progenitor differentiation, primary screen, cell-based, flow cytometry, MLPCN library. ER-HoxA9 myeloid progenitors, lysozyme-GFP differentiation. calls only at 10 µM. 360,000 tested, 1% active;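 active means normalized GFP-positive differentiation at or above the plate's own cutoff, the solvent-only control mean plus 3 SD; inconclusive means no clear call, values can overlap the other calls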;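 further: cells exposed to compound for four days before flow analysis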
NOD2-RIPK2 inh: NOD2-RIPK2 binding disruptors in cells, primary screen, fluorescence, CHO cells, BLA complementation; 360,000 tested, 0.38% active; AID 624267, 2012; CCF4 ratio; inhibition, % at 4.98 µM; in the data active means inhibition above about 21%;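 further: 0% = vehicle only and 100% = reference blocker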
Target sequence (O43353 whole entry, looked up): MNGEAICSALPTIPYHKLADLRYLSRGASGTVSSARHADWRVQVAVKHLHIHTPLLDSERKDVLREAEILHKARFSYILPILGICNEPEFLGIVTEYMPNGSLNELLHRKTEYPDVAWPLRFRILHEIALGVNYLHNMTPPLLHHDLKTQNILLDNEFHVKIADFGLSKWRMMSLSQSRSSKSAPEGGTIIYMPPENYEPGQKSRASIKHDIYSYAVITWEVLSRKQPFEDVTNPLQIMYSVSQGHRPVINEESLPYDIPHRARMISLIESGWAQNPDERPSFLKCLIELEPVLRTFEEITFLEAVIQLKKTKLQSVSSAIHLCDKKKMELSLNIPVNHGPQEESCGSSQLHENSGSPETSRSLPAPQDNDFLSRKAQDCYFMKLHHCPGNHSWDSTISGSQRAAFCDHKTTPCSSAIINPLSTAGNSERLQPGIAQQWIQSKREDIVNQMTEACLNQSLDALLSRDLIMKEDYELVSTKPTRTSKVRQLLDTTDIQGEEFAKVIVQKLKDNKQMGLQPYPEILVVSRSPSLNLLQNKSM
An asterisk follows results filed as active; i = inactive; ? = inconclusive; nt = no result given; + = active, no number.

SMILES	TLR4-MyD88 BLA	TLR9-MyD88 inh	Myeloid diff 2	NOD2-RIPK2 inh
N/C(=N\OC(=O)Nc1ccccc1)c1ncc([N+](=O)[O-])s1	nt	4	+	-1
COc1ccccc1-n1c(SCc2cc(=O)oc3cc(O)ccc23)nc2ccccc2c1=O	6	-10	i	-14
CCCCNc1c(-c2cccnc2)nc2nc(C)cc(C)n12	nt	nt	i	-15
Nc1ccc(N2CCCC2)c(S(=O)(=O)Nc2cccc(C(F)(F)F)c2)c1	nt	-4	+	4
O=C(c1ccc([N+](=O)[O-])s1)N1CCc2ccccc21	nt	2	+	-8
COc1cccc(-c2cnc3c(NC=O)cc(-c4cc(OC)c(OC)c(OC)c4)cn23)c1	nt	nt	+	-17
N#CC(=Cc1ccccn1)c1nc(-c2ccc(Cl)cc2)cs1	nt	11	+	4
COC(=O)/C=C1/S/C(=N/NC(=O)c2ccccc2OC)NC1=O	nt	-3	+	-9
CC[C@@H](C)[C@@H](CO)NC(=O)[C@H]1O[C@@H](n2cnc3c(N)ncnc32)[C@H](O)[C@@H]1O	nt	nt	i	0
O=C(CSc1nc2ccccc2n1CC(=O)N1CCOCC1)N1CCCC1	-6	-9	i	5
CC(C)(C)c1ccc(Oc2ccc(N)cn2)cc1	nt	nt	+	4
CC(=O)C(Cc1ccc(Cl)nc1)(Cc1ccc(Cl)nc1)C(C)=O	-7	14	+	4
COc1ccc([C@H]2C[C@H](O)[C@@H](n3cc(COC(=O)c4ccccc4)nn3)CN2CC2CCCCC2)cc1	nt	0	i	-12
C#CCN1CCc2onc(-c3ccc(Br)cc3)c2C1=O	nt	nt	i	6
COc1ccc(OCC(O)CN2C(=O)c3ccccc3C2=O)cc1 (stereo not given)	nt	-9	+	4
Cc1cc(C)nc(-n2nc(C)cc2NC(=O)CN2CCC(C)CC2)n1	3	-10	+	1
CC[C@@H](C)[C@H](CN[C@H](CNC)C(C)C)NC[C@@H](C)c1ccc(CC(C)C)cc1	nt	4	+	-3
CCCCCCN1C[C@H](O)[C@@H](n2cc(C3CC3)nn2)C[C@@H]1c1ccccc1	nt	-12	i	-2
Cc1sc2nc3ccc(NCc4ccco4)nn3c(=O)c2c1C	-9	-2	+	5
COc1cc(/C=C/C(=O)c2ccc3c(c2)OCCO3)cc(Br)c1OCC(=O)N(C)C	nt	11	+	16
O=C(NCCn1cc(SCc2ccc(F)cc2)c2ccccc21)c1c(F)cccc1F	9	9	i	-2
CCCc1nc2ccc(Cl)cn2c1Cc1ccsc1	nt	nt	i	-2
Cc1ccc(-n2nc3c([n+]2[O-])CCc2c-3no[n+]2[O-])cc1	1	6	+	-1
Cc1cc(N2CCCC2)ccc1/C=N/n1cnnc1	11	1	+	7
COC(=O)c1cc(OC)c(OC)cc1NC(=O)c1c(-c2ccccc2)noc1C	4	2	+	-7
SMILES	TLR4-MyD88 BLA	TLR9-MyD88 inh	Myeloid diff 2	NOD2-RIPK2 inh
Cc1cccc(NC(=O)CS(=O)(=O)c2cn(C)c3ccccc23)c1C	10	1	+	0
N=c1n(Cc2ccccc2)c2ccccc2n1CC(O)c1ccco1 (stereo not given)	3	-8	+	-6
COc1ccc(CCNc2nc(C)c(C(C)=O)s2)cc1OC	nt	-5	i	-6
O=C(Nc1ccc(F)cc1)C(c1ccccc1)N1CCN(c2ccncc2)CC1 (stereo not given)	nt	nt	i	-10
O=C(Nc1ccccn1)c1cccs1	1	4	i	-16
COc1cc2c(cc1OC)CN(CC(=O)Nc1ccccc1C(=O)NCc1ccccc1)CC2	nt	-1	nt	2
O=C(Nc1ccc(F)cc1)C(CCc1ccccc1)N1CCN(c2ccncc2)CC1 (stereo not given)	nt	nt	i	12
CCCCNC(=O)c1nc(-c2cccnc2OC)oc1-c1ccc(Cl)cc1	nt	nt	i	-14
COc1cc(/C=C(\C#N)c2nc3ccccc3s2)ccc1OCC(=O)Nc1ccccc1	-6	7	+	-8
Nc1ccccc1NC(=O)c1ccccc1	5	7	i	1
COC(=O)C[C@H]1C=C[C@@H](NC(=O)C2CC2)[C@@H](CO)O1	nt	nt	i	-15
CN1C[C@@H]2[C@@H]3C(=O)N(C)C(=O)[C@@H]3[C@](Cc3ccccc3)(C1=O)N2C(=O)c1ccccc1	nt	4	+	2
CC(=O)C1=CCC(c2cccs2)N(S(=O)(=O)c2ccc(C)cc2)C1 (stereo not given)	nt	nt	i	1
CCn1nc(C)cc1C(=O)N1CCCC(C(=O)c2ccccc2SC)C1 (stereo not given)	nt	1	+	1
CCN(CC)Cc1c(O)ccc2occ(C(=O)c3ccc(OC)cc3)c12	-7	9	i	-13
Cc1ccc(N2CC(C(=O)OCC(=O)Nc3cc(C)on3)CC2=O)c(C)c1 (stereo not given)	nt	1	+	-11
COc1cc(CNc2ccc(N3CCCC3)cc2)ccc1OCc1ccccc1	-1	-1	+	-3
CC(C)C[C@H]1CN(CCCC[C@H]2CNC(=O)C(=O)N2CCC2CCCCC2)C(=O)C(=O)N1CCc1ccccc1	nt	nt	i	-1
COc1ccc(N=C2SCC(=O)N2CCc2ccc(OC)c(OC)c2)cc1	nt	-3	i	-7
Cc1ccccc1C(=O)Nc1ccc(N2CCN(C)CC2)nc1	8	4	+	-6
CCCCn1nnnc1C(c1cccc2ccccc12)N1CCN(C/C=C/c2ccccc2)CC1 (stereo not given)	nt	nt	i	-11
COCCCNCCCOc1ccc(C)cc1Br	0	-1	+	1
NC(=O)c1nsc(C(=O)N(CCc2ccccc2)C(C(=O)NC2CCCC2)c2ccco2)c1N (stereo not given)	0	-10	i	1
C=CCN1CC(=O)N2Cc3[nH]c4ccccc4c3C[C@H]2C1=O	nt	2	+	0
COc1ccc(Nc2c(-c3ccco3)nc3ccc(C)cn23)cc1	-8	5	+	-1
COc1ccc(NC(=O)c2cc(C3CCCCN3S(=O)(=O)c3ccc(F)cc3F)on2)c(C)c1 (stereo not given)	nt	nt	i	-4
COCCNC(=O)c1ccccc1NC(=O)c1ccc(OC)c(OC)c1	-7	0	+	-6
CCc1ccc(C(O)c2ncc(-c3ccc(C)cc3)[nH]2)cc1 (stereo not given)	nt	nt	i	2
Cc1sc2nc(COC(=O)c3ccc(N4CCCC4)c([N+](=O)[O-])c3)[nH]c(=O)c2c1C	-3	-6	+	2
